The values that follow come from PubChem BioAssay (EPA / NIEHS).

Active and inactive are the calls of the source. How the source made its calls: active means hit-call score of the fitted dose curve at least 0.9, where 1 is the maximum; inactive means score below 0.9.

Read-out in this experiment: Monocyte Chemoattractant Protein-1 (MCP1), CCL2 (gene 6347)
Put plainly: BSK_4H_MCP1: BioMAP Diversity Plus: 4H Assay for Monocyte Chemoattractant Protein-1 (MCP1) Biomarker Activity (AID 2283018). The following applies: primary human endothelial cells (HUVEC); actives raise or lower the signal. The method, then:
BSK_4H is a cell-based, multiplexed-readout assay that uses umbilical vein endothelium, a human vascular primary cell, with measurements taken at 24 hours after chemical dosing in a 96-well plate.BSK_4H_MCP1 is an assay component measured in the BSK_4H assay. It measures MCP-1 antibody related to regulation of gene expression using ELISA technology.Data from the assay component BSK_4H_MCP1 was analyzed into 1 assay endpoint. This assay endpoint, BSK_4H_MCP1, was analyzed with bidirectional fitting relative to DMSO as the negative control and baseline of activity. Using a type of binding reporter, gain or loss-of-signal activity can be used to understand changes in the signaling as they relate to the gene CCL2. Furthermore, this assay endpoint can be referred to as a primary readout, because this assay has produced multiple assay endpoints where this one serves a signaling function. To generalize the intended target to other relatable targets, this assay endpoint is annotated to the cytokine intended target family, where the subfamily is chemotactic factor.
The levels of cell surface (or secreted, indicated by the prefix "s") biomarker endpoints were measured by ELISA. Overt cytotoxicity to cells in confluent adherent cultures (all systems other than the BT system) was assessed by measuring total protein levels using sulforhodamine B (SRB) staining in parallel cultures at the time of biomarker measurements, indicated as SRB endpoints. For proliferation assays for adherent cell types, individual cell types are cultured at sub-confluence and relative cell numbers quantified by SRB staining at time points optimized for each system (48 h: 3C and CASM3C systems; 72 h: BT and HDF3CGF systems; 96 h: SAg system). SRB was performed by staining cells with 0.1% SRB after fixation with 10% TCA and reading wells at 560 nm.Viability and proliferation of PBMC (T cells) was quantified by Alamar Blue reduction for the SAg and BT systems. For PBMC viability (referred to as PBMC Cytotoxicity within the assay endpoint names), cells were plated (75,000/well in a 96-well plate) and then chemical samples added for 1 h before addition of activators, SEB and TSST-1 (20 ng/mL final concentration each). Cells were incubated for 90 h. Then, Alamar Blue (20 uL/well) (Invitrogen, Cat DAL1100) was added for 6 h, and the plates were read with a fluorescence microplate reader at 546/580 nm (excitation/emission). For PBMC proliferation, cells were plated and activated as above but incubated for only 16 h prior to addition of Alamar Blue. Plates were read after 6 h.
Regarding `NC(=O)N(O)[C@@H]1COc2cc(OCc3ccccc3)ccc21`, the outcome was inactive.

Take `Cc1ncc([C@@H](CCCCCCc2ccc3c(n2)NCCC3)CC(=O)O)cn1`: the outcome was inactive.

In the case of `OCc1ccccc1`, the outcome was inactive.

On to `OCCNCCO`, for which the result was inactive.

As to `Cn1c(=O)c2[nH]cnc2n(C)c1=O`, the outcome was inactive.

Regarding `OCCOCCOCCO`, the outcome was inactive.

In the case of `CCOc1ccc2[nH]cc(C(=O)NCc3ccccc3)c(=O)c2n1`, the outcome was inactive.

Regarding `CNC(C)=O`, the result was inactive.

In the case of `O=C1CN(N=Cc2ccc([N+](=O)[O-])o2)C(=O)N1`, the outcome was inactive.

As for `OC[C@H]1O[C@@](CO)(O[C@H]2O[C@H](CO)[C@@H](O)[C@H](O)[C@H]2O)[C@@H](O)[C@@H]1O`, the result was inactive.

As for `NC(N)=O`, the result was inactive.

As to `c1ccc2ncccc2c1`, the result was inactive.

Regarding `CCCCC(CC)C(=O)OCCOCCOCCOC(=O)C(CC)CCCC` (stereo not given), the outcome was inactive.

On to `O=C(O)c1ccc2c(c1)nc(C(=O)NC1CCN(C3CC3)CC1)n2Cc1cc(-c2ccc(Cl)s2)on1`, for which the result was inactive.

For `CCCCN1C(=O)[C@@H]([C@H](O)C2CCCCC2)NC(=O)C12CCN(Cc1ccc(Oc3ccc(C(=O)O)cc3)cc1)CC2`, the outcome was inactive.

`CC(C)CCCCCCOC(=O)C1CCCCC1C(=O)OCCCCCCC(C)C` (stereo not given): the outcome was inactive.

Take `c1ccc2cc3ccccc3cc2c1`: the result was inactive.

Consider `FC(F)(F)C(F)(F)C(F)(F)C(F)(F)C(F)(F)C(F)(F)I`, for which the outcome was inactive.

As for `NC(=O)N1c2ccccc2C=Cc2ccccc21`, the outcome was inactive.

As for `O=C(O)[C@H](O)[C@@H](O)C(=O)O`, the result was inactive.

On to `FC(F)=C(F)C(F)(F)C(F)(F)C(F)(F)C(F)(F)C(F)(F)C(F)(F)F`, for which the outcome was inactive.

`CC(=O)c1ccccc1`: the outcome was inactive.

On to `COCc1nnc(-c2ccc[n+]([O-])c2)n1-c1c(Cl)c(Cl)cc2[nH]c(=O)c(=O)[nH]c12`, for which the outcome was inactive.

`O=S(=O)(O)c1ccc(N=Nc2c(O)ccc3cc(S(=O)(=O)O)ccc23)cc1`: the outcome was inactive.

Regarding `CCCCCCCCN(C)C`, the outcome was inactive.

For `OCc1c[nH]c2ccccc12`, the outcome was inactive.

Consider `O=C(Cl)C(F)(F)C(F)(F)C(F)(F)C(=O)Cl`, for which the result was inactive.

As to `O=c1[nH]cnc2c1ncn2[C@H]1CC[C@@H](CO)O1`, the outcome was inactive.

In the case of `C=CN1CCCC1=O`, the outcome was inactive.

Broadly, the AC50 is the midpoint of the concentration-response curve, whichever way the signal moves. `CCc1ccc(O)c(C(C)(C)C)c1`: the concentration at half-maximal activity (AC50) is 25 µM (active).

Turning to `O=C(NO)C1(NS(=O)(=O)c2ccc(Oc3ccc(F)cc3)cc2)CCOCC1`, the result was inactive.

In the case of `Cc1ccc(S(=O)(=O)NC(=O)NN2CCCCCC2)cc1`, the outcome was inactive.

Regarding `CCCCCCOC(=O)CC(CC(=O)OCCCCCC)(OC(=O)CCC)C(=O)OCCCCCC`, the result was inactive.

`COc1cc2c(c(OC)c1OC)-c1ccc(OC)c(=O)cc1[C@@H](NC(C)=O)CC2`: the result was inactive.

Consider `COS(C)(=O)=O`, for which the result was inactive.

As to `O=S(=O)(O)CCC(F)(F)C(F)(F)C(F)(F)C(F)(F)C(F)(F)C(F)(F)F`, the result was inactive.

Turning to `O=S1(=O)CCCO1`, the outcome was inactive.

For `CC(C)CC(C)O` (stereo not given), the result was inactive.

With `CCn1nc(C)c2c1C(=O)NCC(c1ccc(O)cc1)=N2`, the result was inactive.

For the molecule `CCCc1ccccc1`, the result was inactive.
